This is an account of results in PubChem BioAssay (NCI).

Compounds without any hit were thinned out: in the full panel of roughly 83,000, 20% have a hit.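 Testing used 96-well plates and a 48-hour single-concentration exposure. Example: -40 means 40% of the starting cells died.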 Unmarked numbers belong to inactive results. Calls of active or inactive are those of the source. The calls were made as follows: active = growth percent below 10; inactive = the rest.

Test systems include SR leukemia; RPMI-8226 leukemia; OVCAR-8 ovarian; OVCAR-5 ovarian; OVCAR-4 ovarian; SK-OV-3 ovarian; IGROV1 ovarian; OVCAR-3 ovarian; HS 578T breast; NCI/ADR-RES ovarian; T-47D breast; BT-549 breast; MDA-MB-435 melanoma; SW-620 colon; MCF7 breast; HCT-116 colon; HCC-2998 colon; KM12 colon.
Common to all, as to experiment: NCI-60 one-dose screen, 48 h (100 = growth as untreated, 0 = no growth, -100 = all killed)
Holding throughout (conditions): 10 µM unless noted

Regarding `COc1cccc(-c2nc3occn3c2-c2ccnc(NCCNS(=O)(=O)c3cccc4ccccc34)n2)c1`, the growth with SR leukemia was 110%; with RPMI-8226 leukemia, 102%; in the experiment on OVCAR-8 ovarian, 97.4%; in the experiment on OVCAR-5 ovarian, 123%; in the experiment on OVCAR-4 ovarian, 102%; in the experiment with SK-OV-3 ovarian, 83.5%. Moreover, the growth in the experiment with IGROV1 ovarian was 89%; with OVCAR-3 ovarian, 103%; with HS 578T breast, 105%; with NCI/ADR-RES ovarian, 98.8%; in the experiment on T-47D breast, 87.3%; with BT-549 breast, 105%. For the same compound, the growth was 102% in the experiment with MDA-MB-435 melanoma; 113% in the experiment on SW-620 colon; 95.5% in the experiment on MCF7 breast; 99.9% with HCT-116 colon; 132% in the experiment with HCC-2998 colon; 93.8% in the experiment on KM12 colon.
With `COc1cccc2c1c1nc3cc(C)c(C)cc3nc1n2CCN(C)C`, the growth in the experiment with SR leukemia is 3.48% (active); in the experiment with RPMI-8226 leukemia it was -8.21% (active); with OVCAR-8 ovarian it was 26.4%; with OVCAR-5 ovarian, 28.7%; in the experiment on OVCAR-4 ovarian, 35%; in the experiment on SK-OV-3 ovarian it was 39%. In addition, the growth in the experiment with IGROV1 ovarian is 5.59% (active); in the experiment on OVCAR-3 ovarian it was 32.6%; in the experiment on HS 578T breast, 54.4%; in the experiment with NCI/ADR-RES ovarian, 25.1%; in the experiment with T-47D breast, 30.1%; in the experiment on BT-549 breast, 68.8%. For the same compound, the growth was 31.3% in the experiment with MDA-MB-435 melanoma; 12.6% with SW-620 colon; 4.64% (active) in the experiment on MCF7 breast; 14.4% in the experiment on HCT-116 colon; 44.6% in the experiment with HCC-2998 colon; 29.2% in the experiment with KM12 colon.
For `C=C1C(=O)O[C@H]2[C@H]1CC/C(CNS(=O)(=O)c1cccc3ccccc13)=C\CC[C@@]1(C)O[C@@H]21`, the growth with SR leukemia is 10.7%; in the experiment on RPMI-8226 leukemia it was -16.5% (active); in the experiment with OVCAR-8 ovarian, 38.5%; in the experiment on OVCAR-5 ovarian, 61.9%; with OVCAR-4 ovarian it was 42.8%; in the experiment with SK-OV-3 ovarian it was 107%. Also, the growth in the experiment on IGROV1 ovarian is 15.4%; in the experiment on OVCAR-3 ovarian it was 11.1%; in the experiment on HS 578T breast, 60.9%; in the experiment on NCI/ADR-RES ovarian, 74.3%; in the experiment with T-47D breast, 24.5%; in the experiment on BT-549 breast, 37.2%. The growth in the experiment with MDA-MB-435 melanoma is 38.1%; with SW-620 colon, -34.9% (active); in the experiment on MCF7 breast it was 16.2%; in the experiment on HCT-116 colon, -60.7% (active); in the experiment on HCC-2998 colon it was 71.5%; in the experiment on KM12 colon, 85%.
As for `O=C1c2ccc3c4c(ccc(c24)C(=O)N1CCCNCc1ccccc1)C(=O)N(CCCNCc1ccccc1)C3=O`, the growth was -47.2% (active) in the experiment on SR leukemia; -36.7% (active) in the experiment on RPMI-8226 leukemia; -50.7% (active) in the experiment on OVCAR-8 ovarian; -20.6% (active) with OVCAR-5 ovarian; -97.2% (active) in the experiment on OVCAR-4 ovarian; -11.4% (active) in the experiment on SK-OV-3 ovarian. In addition, the growth in the experiment on IGROV1 ovarian is -23.4% (active); in the experiment with OVCAR-3 ovarian it was -63.4% (active); in the experiment with HS 578T breast, -32.3% (active); in the experiment with NCI/ADR-RES ovarian, -26.5% (active); in the experiment on T-47D breast it was -29.9% (active); in the experiment with BT-549 breast it was -85.2% (active). The growth in the experiment with MDA-MB-435 melanoma is -54% (active); in the experiment on SW-620 colon, -81.8% (active); in the experiment with MCF7 breast, -83.8% (active); in the experiment with HCT-116 colon it was -44.9% (active); in the experiment on HCC-2998 colon, -90.8% (active); in the experiment with KM12 colon, -81.8% (active).
As to `COc1cc(OC)cc(C(=O)C[n+]2cccc3cc[nH]c32)c1`, the growth in the experiment with SR leukemia was 116%; in the experiment on RPMI-8226 leukemia, 106%; in the experiment with OVCAR-8 ovarian, 103%; with OVCAR-5 ovarian, 98.9%; with OVCAR-4 ovarian it was 99.3%; in the experiment with SK-OV-3 ovarian it was 104%. Also, the growth in the experiment on IGROV1 ovarian is 94.2%; with OVCAR-3 ovarian, 106%; in the experiment with HS 578T breast, 101%; with NCI/ADR-RES ovarian, 101%; with T-47D breast it was 100%; in the experiment with BT-549 breast, 102%. The growth was 99% in the experiment on MDA-MB-435 melanoma; 99.8% with SW-620 colon; 94.2% with MCF7 breast; 97.6% in the experiment with HCT-116 colon; 107% in the experiment on HCC-2998 colon; 101% with KM12 colon.
For the compound `Cc1cnc(C(=O)Nc2nc3ccc(S(=O)(=O)Nc4ccc(C(C)(C)C)cc4)cc3[nH]2)cn1`, the growth in the experiment on SR leukemia is 12.3%; with RPMI-8226 leukemia, 18.6%; in the experiment on OVCAR-8 ovarian, 29.2%; in the experiment on OVCAR-5 ovarian, 34.8%; with OVCAR-4 ovarian, 46.5%; in the experiment on SK-OV-3 ovarian, 43%. Moreover, the growth in the experiment with IGROV1 ovarian is 35.1%; with OVCAR-3 ovarian it was -14.3% (active); in the experiment on HS 578T breast it was 4.25% (active); in the experiment on NCI/ADR-RES ovarian, 13.8%; in the experiment on T-47D breast, 27.1%; with BT-549 breast, 26.7%. In addition, the growth in the experiment on MDA-MB-435 melanoma is -64.6% (active); in the experiment on SW-620 colon it was 18.6%; in the experiment with MCF7 breast it was 22.4%; in the experiment with HCT-116 colon, 14.2%; in the experiment with HCC-2998 colon, 33.3%; with KM12 colon it was 22.9%.
Turning to `Cc1nn(-c2ccccc2)c(Oc2c(Cl)cccc2Cl)c1/C=N/N=c1\sc2ccccc2n1C`, the growth was 16.6% in the experiment on SR leukemia; 36.6% in the experiment on RPMI-8226 leukemia; 45.8% in the experiment on OVCAR-8 ovarian; 58.5% in the experiment on OVCAR-5 ovarian; 81.8% with OVCAR-4 ovarian; 70.6% with SK-OV-3 ovarian. Further, the growth with IGROV1 ovarian is 53.6%; in the experiment with OVCAR-3 ovarian it was 49.9%; in the experiment with HS 578T breast, 73.2%; in the experiment with NCI/ADR-RES ovarian, 56.1%; in the experiment on T-47D breast, 47.2%; in the experiment on BT-549 breast, 63.6%. In addition, the growth with MDA-MB-435 melanoma was 64.6%; in the experiment on SW-620 colon it was 34.7%; in the experiment on MCF7 breast it was 45.5%; with HCT-116 colon it was 30.1%; in the experiment on HCC-2998 colon, 71.4%; in the experiment on KM12 colon it was 44.3%.
On to `COc1cc2oc(-c3cccc(C(=O)Nc4ccc(Cl)cc4)c3)cc(=O)c2c(O)c1OC`, for which the growth is 65.1% in the experiment with SR leukemia; 70% in the experiment with RPMI-8226 leukemia; 16.3% in the experiment with OVCAR-8 ovarian; 79.1% in the experiment with OVCAR-5 ovarian; -30.4% (active) in the experiment with OVCAR-4 ovarian; 58.3% in the experiment on SK-OV-3 ovarian. For the same compound, the growth in the experiment on IGROV1 ovarian is 54%; with OVCAR-3 ovarian, 30.4%; in the experiment on HS 578T breast, 6.66% (active); in the experiment with NCI/ADR-RES ovarian, 37.3%; with T-47D breast, 47.2%; with BT-549 breast, 60.1%. Further, the growth was 61% in the experiment on MDA-MB-435 melanoma; 73.6% with SW-620 colon; 80.9% in the experiment with MCF7 breast; 39.9% in the experiment on HCT-116 colon; 96.5% in the experiment on HCC-2998 colon; 62% in the experiment with KM12 colon.
